Among the data in ChEMBL document CHEMBL3988442, “University of Dundee, Small-Polar-MMV Screening Library” (2021) are Percent Effect values, retold here.

For some assays here: Potency and affinity values are given separately.

Holding throughout (design): scale not given: direction of the effect not stated beside the values
The target of assay [1] is Protein translocase subunit SecA (Escherichia coli (strain K12)) (UniProt P10408). In words: Assay to Identify E. coli SecA ATPase Inhibitors. The format is functional. To be noted: 30 µM.
For assay [2], the target named is T1, Ubiquitin-activating enzyme e1, putative (Leishmania donovani (strain BPK282A1)) (UniProt E9BSI1).
T1 sequence (whole entry): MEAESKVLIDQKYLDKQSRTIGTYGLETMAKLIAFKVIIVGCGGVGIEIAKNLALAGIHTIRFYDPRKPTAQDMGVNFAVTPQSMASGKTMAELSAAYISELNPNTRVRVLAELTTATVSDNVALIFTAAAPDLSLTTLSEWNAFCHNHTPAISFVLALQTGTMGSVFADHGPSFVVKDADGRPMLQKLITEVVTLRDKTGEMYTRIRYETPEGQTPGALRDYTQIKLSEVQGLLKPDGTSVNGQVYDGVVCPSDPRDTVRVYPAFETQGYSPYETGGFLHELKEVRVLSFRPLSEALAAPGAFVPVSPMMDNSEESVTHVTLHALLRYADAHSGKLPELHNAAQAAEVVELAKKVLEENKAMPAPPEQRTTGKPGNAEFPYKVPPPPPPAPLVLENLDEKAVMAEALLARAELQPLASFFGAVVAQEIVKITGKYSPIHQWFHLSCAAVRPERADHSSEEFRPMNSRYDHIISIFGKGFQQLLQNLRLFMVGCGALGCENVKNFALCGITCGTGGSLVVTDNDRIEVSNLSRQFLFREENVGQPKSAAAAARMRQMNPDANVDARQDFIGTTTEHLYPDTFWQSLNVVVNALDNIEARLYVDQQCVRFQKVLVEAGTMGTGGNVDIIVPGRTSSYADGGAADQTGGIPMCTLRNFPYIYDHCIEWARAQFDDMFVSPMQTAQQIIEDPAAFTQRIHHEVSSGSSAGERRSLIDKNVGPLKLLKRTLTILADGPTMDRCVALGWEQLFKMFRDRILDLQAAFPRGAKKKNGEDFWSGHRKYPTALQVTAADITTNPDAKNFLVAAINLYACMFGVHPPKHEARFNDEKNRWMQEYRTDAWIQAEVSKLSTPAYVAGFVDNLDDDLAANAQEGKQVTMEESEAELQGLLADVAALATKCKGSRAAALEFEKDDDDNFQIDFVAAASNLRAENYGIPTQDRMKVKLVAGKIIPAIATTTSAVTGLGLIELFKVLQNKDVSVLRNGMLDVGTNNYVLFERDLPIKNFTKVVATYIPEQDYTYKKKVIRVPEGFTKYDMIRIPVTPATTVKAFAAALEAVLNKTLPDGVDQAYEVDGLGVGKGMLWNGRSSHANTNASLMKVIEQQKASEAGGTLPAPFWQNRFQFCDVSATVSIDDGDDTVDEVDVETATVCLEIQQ
The experiment in a line: Leishmania donovani Ubiquitin Activating Enzyme (LdE1). The format is functional. To be noted: 30 µM.

The target of assay [3] is Sialic acid-binding Ig-like lectin 9 (Homo sapiens) (UniProt Q9Y336). The experiment in a line: Hs-Siglec9 ALPHAscreen SOP 20170721. To be noted: 10 µM. For orientation: In Alpha technology, singlet oxygen from a donor bead excites a nearby acceptor bead.
For a further assay, the system named is Trypanosoma cruzi. In words: Trypanosoma cruzi phosphomannomutase and mannose-1-phosphate guanylyltransferase assay. The assay is classed as functional. The note with it: 10 µM.
Assay [4] has as its target T2, Arginase-2, mitochondrial (Homo sapiens) (UniProt P78540).
T2 sequence (whole entry): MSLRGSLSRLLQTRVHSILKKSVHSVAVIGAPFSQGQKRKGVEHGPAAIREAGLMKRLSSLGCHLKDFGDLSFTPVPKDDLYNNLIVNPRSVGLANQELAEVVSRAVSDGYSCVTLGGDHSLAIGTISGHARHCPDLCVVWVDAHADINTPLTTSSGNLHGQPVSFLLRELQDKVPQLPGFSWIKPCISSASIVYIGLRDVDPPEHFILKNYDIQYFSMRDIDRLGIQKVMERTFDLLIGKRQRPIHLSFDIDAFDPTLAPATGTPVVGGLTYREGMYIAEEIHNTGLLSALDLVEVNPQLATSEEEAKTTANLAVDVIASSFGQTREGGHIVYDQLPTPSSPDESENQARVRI
The experiment in a line: in vitro enzyme assay to detect the production of urea directly proportional to the activity of Arginase II. Also: in the data most compounds retested in dose-response had high values. The assay is classed as functional. The note with it: 33.3 µM.

The target in assay [5] is T3, Proteasome subunit beta (Trypanosoma cruzi) (UniProt O96673).
T3 sequence (whole entry): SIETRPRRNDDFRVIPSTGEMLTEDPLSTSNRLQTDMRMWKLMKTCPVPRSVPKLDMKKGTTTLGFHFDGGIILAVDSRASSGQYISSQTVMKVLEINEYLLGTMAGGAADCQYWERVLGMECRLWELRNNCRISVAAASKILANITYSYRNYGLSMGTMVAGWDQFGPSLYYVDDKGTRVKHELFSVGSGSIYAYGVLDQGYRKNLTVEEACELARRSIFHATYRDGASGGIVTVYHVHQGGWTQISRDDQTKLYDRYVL
The experiment in a line: Trypanosoma cruzi proteasome chymotrypsin-like activity (TcProtChymo) assay. Also: in the data most compounds retested in dose-response had high values. The assay is classed as functional. To be noted: 9.37 µM.

Another assay is filed under the species Homo sapiens. In words: To identify inhibition of the IFN signalling (Jak-Stat) pathway via expression of an eGFP reporter gene under the control of an IFN-stimulated response element (ISRE) containing MxA promoter. The format is functional. To be noted: 30 µM.
Assay [6] addresses T4, Tyrosyl-tRNA synthetase, putative (Trypanosoma cruzi (strain CL Brener)) (UniProt Q4DSP6).
T4 sequence (whole entry): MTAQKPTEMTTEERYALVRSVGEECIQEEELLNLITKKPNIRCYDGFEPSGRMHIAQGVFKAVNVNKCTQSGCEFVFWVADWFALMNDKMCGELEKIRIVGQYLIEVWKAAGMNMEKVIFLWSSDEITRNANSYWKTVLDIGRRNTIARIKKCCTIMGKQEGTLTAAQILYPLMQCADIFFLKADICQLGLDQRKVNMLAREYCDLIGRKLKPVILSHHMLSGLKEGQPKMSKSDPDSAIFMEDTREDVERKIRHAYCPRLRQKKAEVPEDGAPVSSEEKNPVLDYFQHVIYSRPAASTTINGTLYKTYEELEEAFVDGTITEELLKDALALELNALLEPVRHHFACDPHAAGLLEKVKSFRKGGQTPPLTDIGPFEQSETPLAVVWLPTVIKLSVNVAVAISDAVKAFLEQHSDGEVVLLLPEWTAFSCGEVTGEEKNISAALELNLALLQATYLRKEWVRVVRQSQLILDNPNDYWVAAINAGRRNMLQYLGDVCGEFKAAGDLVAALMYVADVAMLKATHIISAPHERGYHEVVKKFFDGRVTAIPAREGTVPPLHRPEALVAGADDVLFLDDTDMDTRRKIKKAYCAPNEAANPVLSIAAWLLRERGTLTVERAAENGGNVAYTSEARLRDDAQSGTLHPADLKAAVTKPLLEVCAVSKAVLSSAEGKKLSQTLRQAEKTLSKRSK
The experiment in a line: Trypanosoma cruzi tyrosyl tRNA synthetase (TcYRS) _High Tyrosine SOP. Also: in the data most compounds retested in dose-response had high values. The format is functional. The note with it: 30 µM.

Assay [7] has as its target T4, Tyrosyl-tRNA synthetase, putative (Trypanosoma cruzi (strain CL Brener)). In words: Trypanosoma cruzi tyrosyl tRNA synthetase (TcYRS) SOP. The assay is classed as functional. The note with it: 30 µM.
For assay [8], the target named is Chromo domain-containing protein 1 (Saccharomyces cerevisiae (strain ATCC 204508 / S288c) (Baker's yeast)) (UniProt P32657). In words: ScCHD-1 Enzyme Inhibition Assay. Also: in the data most compounds retested in dose-response had high values. The format is functional. To be noted: 30 µM.
Chromo domain-containing protein 1 (Saccharomyces cerevisiae (strain ATCC 204508 / S288c) (Baker's yeast)), sequence (P32657 whole entry, the tested form may be a part): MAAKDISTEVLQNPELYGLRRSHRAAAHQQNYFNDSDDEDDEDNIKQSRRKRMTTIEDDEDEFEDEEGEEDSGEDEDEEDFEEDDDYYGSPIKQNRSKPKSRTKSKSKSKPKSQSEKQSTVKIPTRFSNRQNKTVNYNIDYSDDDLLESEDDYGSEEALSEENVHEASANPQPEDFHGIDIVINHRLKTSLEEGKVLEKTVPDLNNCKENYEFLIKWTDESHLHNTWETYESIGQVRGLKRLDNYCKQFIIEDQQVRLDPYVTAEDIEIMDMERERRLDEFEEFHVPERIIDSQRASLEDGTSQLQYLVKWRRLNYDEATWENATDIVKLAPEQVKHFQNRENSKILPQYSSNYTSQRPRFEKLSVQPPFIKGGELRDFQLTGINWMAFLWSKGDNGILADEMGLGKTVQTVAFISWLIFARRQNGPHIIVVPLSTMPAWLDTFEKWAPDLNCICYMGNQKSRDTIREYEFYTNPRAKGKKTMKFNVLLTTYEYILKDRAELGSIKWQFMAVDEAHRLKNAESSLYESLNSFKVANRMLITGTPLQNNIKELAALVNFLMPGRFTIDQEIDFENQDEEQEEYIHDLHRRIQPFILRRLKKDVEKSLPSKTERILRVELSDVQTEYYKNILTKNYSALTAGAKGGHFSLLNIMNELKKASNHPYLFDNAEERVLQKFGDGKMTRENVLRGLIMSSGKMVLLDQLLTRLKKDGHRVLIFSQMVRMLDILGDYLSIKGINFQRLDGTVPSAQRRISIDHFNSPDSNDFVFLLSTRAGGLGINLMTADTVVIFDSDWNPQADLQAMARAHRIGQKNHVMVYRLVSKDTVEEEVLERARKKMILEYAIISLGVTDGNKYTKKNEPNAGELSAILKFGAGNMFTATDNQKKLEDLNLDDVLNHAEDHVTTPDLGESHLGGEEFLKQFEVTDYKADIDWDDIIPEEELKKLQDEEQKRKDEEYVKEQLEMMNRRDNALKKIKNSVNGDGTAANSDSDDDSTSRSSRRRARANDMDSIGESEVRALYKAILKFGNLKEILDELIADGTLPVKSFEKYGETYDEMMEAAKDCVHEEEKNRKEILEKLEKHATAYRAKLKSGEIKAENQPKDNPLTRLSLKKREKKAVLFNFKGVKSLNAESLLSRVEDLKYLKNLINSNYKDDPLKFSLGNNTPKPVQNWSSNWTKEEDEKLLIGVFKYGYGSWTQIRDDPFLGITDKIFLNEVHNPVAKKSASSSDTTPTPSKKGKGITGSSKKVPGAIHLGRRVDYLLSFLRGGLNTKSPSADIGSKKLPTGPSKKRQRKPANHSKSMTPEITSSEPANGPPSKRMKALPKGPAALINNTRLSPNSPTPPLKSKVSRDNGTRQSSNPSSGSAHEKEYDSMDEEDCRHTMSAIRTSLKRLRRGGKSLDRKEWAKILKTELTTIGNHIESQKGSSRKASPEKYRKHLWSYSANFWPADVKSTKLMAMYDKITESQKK

Sialic acid-binding Ig-like lectin 9 (Homo sapiens), sequence (Q9Y336 whole entry): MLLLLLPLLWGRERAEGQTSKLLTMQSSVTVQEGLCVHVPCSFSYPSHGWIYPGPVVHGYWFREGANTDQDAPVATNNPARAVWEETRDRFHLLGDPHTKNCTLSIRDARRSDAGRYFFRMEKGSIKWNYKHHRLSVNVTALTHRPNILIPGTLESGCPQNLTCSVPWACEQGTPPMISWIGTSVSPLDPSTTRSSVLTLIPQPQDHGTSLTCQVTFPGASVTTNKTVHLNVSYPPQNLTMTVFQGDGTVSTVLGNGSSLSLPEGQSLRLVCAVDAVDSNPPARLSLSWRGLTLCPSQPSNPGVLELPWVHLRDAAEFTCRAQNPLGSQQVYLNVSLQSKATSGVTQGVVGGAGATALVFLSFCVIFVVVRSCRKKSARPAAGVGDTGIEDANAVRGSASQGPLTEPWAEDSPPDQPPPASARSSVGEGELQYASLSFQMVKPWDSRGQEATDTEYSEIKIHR
Protein translocase subunit SecA (Escherichia coli (strain K12)), sequence (P10408 whole entry): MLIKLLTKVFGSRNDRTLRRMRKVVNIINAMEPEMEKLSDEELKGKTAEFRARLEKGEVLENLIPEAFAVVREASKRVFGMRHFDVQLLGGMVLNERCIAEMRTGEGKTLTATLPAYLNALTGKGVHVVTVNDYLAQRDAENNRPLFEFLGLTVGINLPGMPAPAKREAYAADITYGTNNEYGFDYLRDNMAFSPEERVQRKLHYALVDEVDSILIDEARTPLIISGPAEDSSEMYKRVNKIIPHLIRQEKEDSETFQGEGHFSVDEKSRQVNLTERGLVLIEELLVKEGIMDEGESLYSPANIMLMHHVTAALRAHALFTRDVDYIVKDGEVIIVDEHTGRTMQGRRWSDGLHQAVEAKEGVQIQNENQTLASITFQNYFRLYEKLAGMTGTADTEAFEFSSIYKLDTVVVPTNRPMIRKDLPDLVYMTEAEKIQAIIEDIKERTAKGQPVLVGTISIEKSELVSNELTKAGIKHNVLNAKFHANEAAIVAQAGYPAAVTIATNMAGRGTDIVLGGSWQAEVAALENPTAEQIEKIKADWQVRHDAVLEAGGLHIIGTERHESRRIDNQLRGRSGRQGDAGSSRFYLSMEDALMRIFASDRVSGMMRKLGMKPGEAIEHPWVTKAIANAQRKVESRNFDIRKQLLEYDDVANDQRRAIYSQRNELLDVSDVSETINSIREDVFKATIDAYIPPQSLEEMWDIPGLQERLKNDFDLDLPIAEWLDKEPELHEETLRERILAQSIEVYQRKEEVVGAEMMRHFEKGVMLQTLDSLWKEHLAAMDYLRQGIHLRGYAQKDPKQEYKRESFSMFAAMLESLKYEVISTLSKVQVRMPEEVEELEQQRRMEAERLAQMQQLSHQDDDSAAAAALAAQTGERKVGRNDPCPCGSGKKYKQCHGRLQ

As to `Cc1ccc(F)cc1C(=O)N1C[C@@H](CN2CCOCC2)[C@@H](CO)C1`, the Percent Effect in assay [1] was -9.2%; in assay [2], 8.11%; in assay [3] it was 5.12%; with Trypanosoma cruzi it was 2.23%; in assay [4], 4.54%; in assay [5] it was 9.76%. In addition, the Percent Effect in the assay filed under Homo sapiens was 2.21%; in assay [6], 5.85%; in [7], 9.76%; in assay [8], -3.39%.
Consider `O=C(C1CCCCC1)N1CCC2(CCCN2CC2CC2)CC1`, for which the Percent Effect in assay [1] was -2.94%; in [2] it was 11.7%; in assay [3], -2.33%; in the assay on Trypanosoma cruzi, -3.56%; in assay [4], 1.37%; in assay [5], 3.18%. Further, the Percent Effect in the assay listed under Homo sapiens was 13.7%; in assay [6], 2.9%; in assay [7] it was 2.5%; in assay [8], -6.38%.
For `C[C@H]1CN(Cc2cnn(C)c2)C[C@@]12CCN(Cc1cccnc1)C2=O`, the Percent Effect in assay [1] was -2.17%; in assay [2], 11.7%; in assay [3], 0.906%; with Trypanosoma cruzi, -5.07%; in [4], 4.57%; in assay [5], 4.21%. Besides, the Percent Effect was 23.4% in the assay filed under Homo sapiens, 6.76% in assay [6], 2.5% in [7] and -3.65% in [8].
`CC(Cn1cccn1)NC(=O)NCc1cccs1` (stereo not given): the Percent Effect in assay [1] is -2.75%; in assay [2], -66.7%; in assay [3], 2.38%; in the assay with Trypanosoma cruzi, -4.82%; in assay [4], 0.887%; in assay [5] it was 13%. In addition, the Percent Effect in the assay listed under Homo sapiens is 10.9%; in assay [6] it was 3.68%; in [7] it was 7.69%; in assay [8] it was -11.3%.
As to `Cc1ccc(CNC(=O)N2CCN(Cc3ccsc3)CC2)n1C`, the Percent Effect in assay [1] is -3.87%; in assay [2], 2.67%; in [3], -1.44%; with Trypanosoma cruzi, -5.42%; in [4], -5.76%; in assay [5] it was 14.5%. The Percent Effect is 15.6% in the assay listed under Homo sapiens, 2.63% in [6], -17.9% in assay [7] and -19.4% in [8].
As to `Cn1cc(CNCC2Cn3nnc(-c4ccccc4)c3CO2)cn1` (stereo not given), the Percent Effect in assay [1] was -4.8%; in [2], 6.49%; in assay [3] it was 9.99%; with Trypanosoma cruzi, 4.97%; in [4] it was 13%; in assay [5] it was 4.68%. The Percent Effect in the assay filed under Homo sapiens was -2.48%; in assay [6], 2.63%; in assay [7], 10.3%; in assay [8] it was 19%.
For the compound `CC(=O)N1CCCn2nc(CNS(=O)(=O)N3CCCCCC3)cc2C1`, the Percent Effect in assay [1] is -5.72%; in [2], 0%; in assay [3] it was 0.997%; in the assay with Trypanosoma cruzi it was -2.81%; in assay [4] it was 1.75%; in assay [5] it was 11.6%. Besides, the Percent Effect was 4.54% in the assay filed under Homo sapiens, 2.66% in assay [6], 9.76% in assay [7] and 2.81% in assay [8].
Consider `COc1cccc(S(=O)(=O)N2CCC(O)(CN(C)C)C2)c1` (stereo not given), for which the Percent Effect in assay [1] is -2.81%; in [2] it was 4%; in assay [3] it was -1.76%; in the assay on Trypanosoma cruzi it was -3.35%; in [4] it was 4.42%; in [5] it was 9.2%. Further, the Percent Effect in the assay listed under Homo sapiens was -4%; in assay [6] it was 1.06%; in assay [7] it was 7.5%; in [8], -23.8%.
Consider `COC(=O)CC(c1ccc(OC)c(OC)c1)c1oc(C)cc(=O)c1O` (stereo not given), for which the Percent Effect in [1] was -11%; in assay [2] it was 2.7%; in assay [3], 0.92%; with Trypanosoma cruzi it was -4.75%; in assay [4], -10.1%; in [5], 4.45%. The Percent Effect in the assay listed under Homo sapiens was 14.4%; in assay [6], -0.532%; in assay [7] it was -2.44%; in [8] it was -0.871%.
Take `COc1cc(C)c(S(=O)(=O)NCc2cccnc2N(C)C)c(C)c1`: the Percent Effect in [1] was 0.224%; in assay [2] it was 23.4%; in [3], -2.16%; in the assay on Trypanosoma cruzi, 0%; in assay [4], -5.53%; in assay [5] it was 19.8%. Besides, the Percent Effect in the assay filed under Homo sapiens was 52.1%; in assay [6] it was 4.9%; in assay [7], 28.2%; in [8] it was -10.7%.
In the case of `Cc1ccc(-c2nc(CN3CCn4c(nnc4C4CC4)C3)cs2)o1`, the Percent Effect in assay [1] is 2.56%; in assay [2], 0%; in [3] it was -11.3%; with Trypanosoma cruzi it was -0.0939%; in assay [4], -2.87%; in assay [5], 16.3%. Further, the Percent Effect was 35.1% in the assay listed under Homo sapiens, 5.26% in [6], 10.8% in assay [7] and -4.37% in assay [8].
